Assay results from PubChem BioAssay (EPA / NIEHS).
“And” between values parts separate entries of the source, which are not always exact repeats. Equal entries are not always repeated. The source made the active and inactive calls. Rule for the calls: active = hit-call score of the fitted dose curve at least 0.9, where 1 is the maximum; inactive = score below 0.9.

read-out: Cytochrome P450 4A22 (Homo sapiens) (UniProt Q5TCH4); test: LTEA_HepaRG_CYP4A22: Life Technologies and Expression Analysis (LTEA) Assay for Cytochrome P450 4A22 (CYP4A22) using HepaRG (AID 2283495); details: mRNA level, 48 h; actives raise or lower the signal
Protocol: LTEA_HepaRG is a cell based, multiplexed-readout assay that uses HepaRG, a human liver cell line, with measurements taken at 48 hours after chemical dosing on a 96-well plate.LTEA_HepaRG_CYP4A22 is one of 102 assay component(s) measured in the LTEA HepaRG cell culture assay. It is a marker of NR mediated metabolism.Data from the assay component LTEA_HepaRG_CYP4A22 was analyzed into 1 endpoint. This assay endpoint, LTEA_HepaRG_CYP4A22, was analyzed with bidirectional fitting relative to DMSO as the negative control and baseline of activity. Using a type of inducible reporter, measures of mRNA induction for gain or loss-of-signal activity can be used to understand regulation of transcription factor activity. To generalize the intended target to other relatable targets, this assay endpoint is annotated to the cyp intended target family, where the subfamily is xenobiotic metabolism.
A total of 1060 chemcials from the ToxCast library were tested in eight-point concentration-response experiments. Cell culture and cytotoxicity assays were conducted at Thermo Fisher Scientific's Custom Services facility (Madison, WI). A single lot of human HepaRG cells (Thermo Fisher Scientific, Frederick, MD) was used for the cell culture experiments. 96-well format collagen type I coated plates of human HepaRG cells were prepared using established methods. Briefly, cryopreserved HepaRG cells were thawed, plated at a density of approximately 100,000 cells/well in HepaRG Thaw, Plate, and General Purpose media (HPRG770, Thermo Fisher Scientific), and incubated for 48 hours. 0.5% DMSO was selected as vehicle control to balance the requisite need of DMSO in HepaRG cultures to maintain differentiation (for example, baseline metabolism, proportions of hepatocytes vs. cholangiocytes), while enabling further hepatic receptor pathway activation (for example, PXR and CAR) in response to chemical exposure. 48 hours after plating, the culture medium was replaced with HepaRG Serum-Free Incudtion Media. Cells were exposed to each test chemical in duplicate and maintained in CO2 incubators for another 48 hours. Chemical plates were thawed to room temperature and 200x concentrations of treatment groups were prepared. 8-point conentration-reponse curves were made with the highest exposure at 100 uM, followed by half-log dilutions, all in 0.5% DMSO. Each test plate contained variouse controls, induction positive controls (1mM phenobarbital), cytotoxicity positive controls ([…] aflatoxin B1), vehicle controls (0.5% DMSO), and total lysis controls (0.5% DMSO). Cell morphology images were taken using an Essen IncuCyte FLR automated microscope, with six 96-well plates imaged in about 24 minutes. Images were captured and exported and JPEG files. Spent culture media was transfered to black-well plates for the LDH assay, and remaining media was sorted at -80 C for later use. Cells were treated with RLT buffer and frozen until shipped for gene expression analysis. Total RNA was isolated from the cell suspension in 75 uL of Buffer RLT (Qiagen, Germantown, MD 20874) by Quintiles/Expression Analysis (Durham, NC) using a custom isolation procedure. Total RNA from each plate well was transferred to a preamplification plate. Fluidigm's 96.96 Dynamic ArrayTM (Fluidigm, Amsterdam, the Netherlands) technology was used for gene expression analyses by quantitative reverse transcription polymerase chain reaction (qRT-PCR, performed by Quintiles/Expression Analysis, Durham, NC)89. Standard TaqManTM Assays (Applied Biosystems/ThermoFisher Scientific, Foster City, CA) were used to assess the expression of 93 genes selected based on their selectivity and sensitivity to important hepatic receptors known to be modulated by environmental chemicals; importance in human hepatocyte functionality; and hepatotoxicity. […]

| SMILES | AC50 | outcome |
| --- | --- | --- |
| C[C@]12CCC(=O)C[C@@H]1CC[C@@H]1[C@@H]2CC[C@]2(C)[C@@H](O)CC[C@@H]12 | 28.8 µM (active) | – |
| CCOP(=S)(OCC)Oc1nc(Cl)c(Cl)cc1Cl | – | inactive |
| CCN1CCC2(CC1)COc1cc3c(cc12)N(C(=O)c1ccc(-c2ccc(-c4nnc(C)o4)cc2C)cc1)CC3 | – | inactive |
| CC(C)(C)CC(C)(C)c1ccc(O)cc1 | 50 µM (active) | – |
| CN(C)N=O | – | inactive |
| Cn1sc(Cl)cc1=O | – | inactive |
| CCC(=O)C(CC(C)N(C)C)(c1ccccc1)c1ccccc1 (stereo unspecified) | – | inactive |
| CC(C)(C)c1cc(O)ccc1O | – | inactive |
| O=c1[nH]c(=O)[nH]c(=O)[nH]1 | – | inactive |
| Oc1cccc2cccnc12 | – | inactive |
| C=CC(=O)OCCCCCC(C)C | – | inactive |
| CCOP(=S)(OCC)SCSP(=S)(OCC)OCC | 0.0742 µM (active) | – |
| CCC(C)(C)c1ccc(O)c(C(C)(C)CC)c1 | – | inactive |
| O=[N+]([O-])c1ccc(O)c([N+](=O)[O-])c1 | 27.8 µM (active) | – |
| O=C(O)C(F)(F)C(F)(F)C(F)(F)C(F)(F)C(F)(F)C(F)(F)C(F)(F)C(F)(F)C(F)(F)C(F)(F)F | – | inactive |
| NC(=O)O | – | inactive |
| O=C1C2(Cl)C3(Cl)C4(Cl)C(Cl)(Cl)C5(Cl)C3(Cl)C1(Cl)C5(Cl)C24Cl (stereo unspecified) | 24.1 µM (active) | – |
| CC(C)(c1ccccc1)c1ccc(O)c(C(C)(C)c2ccccc2)c1 | 70.4 µM (active) | – |
| COc1cc(-c2ccc(N)c(OC)c2)ccc1N | 38.3 µM (active) and 50 µM (active) | – |
| CC(C)(OO)c1ccccc1 | – | inactive |
| O=C(O)C(F)(F)C(F)(F)C(F)(F)C(F)(F)C(F)(F)C(F)(F)F | 21.4 µM (active) | – |
| O=C(Nc1ccc2[nH]ccc2c1)c1cc2cc(F)ccc2n1Cc1cccc(F)c1 | 22.3 µM (active) | – |
| ClCC(Cl)CCl | – | inactive |
| Cc1ccccc1N | – | inactive |
| ClC1(Cl)C2(Cl)C3(Cl)C4(Cl)C(Cl)(Cl)C5(Cl)C3(Cl)C1(Cl)C5(Cl)C24Cl (stereo unspecified) | – | inactive |
| O=C(O)C(Cl)(Cl)Cl | – | inactive |
